Inconclusive results are not listed. Where a call stands in place of a potency, no number is given. The source made the active and inactive calls. Unless noted, calls follow the shape of the dose curve; as a rule, active = well fitted curve in the direction sought with a large enough effect in the repeat runs; inconclusive = weak or mixed curves; inactive = no such curve, though single readings can be large; an effect the other way counts as inactive or inconclusive.

Data on 37 molecules can be found in PubChem BioAssay (Tox21).

The first assay is described as follows: qHTS assay to identify small molecule antagonists of the estrogen related receptor (ERR) signaling pathway from Tox21 library (AID 1224848). Also: nearly all actives have a fitted effect of over 50% in size. The following applies: ERR reporter cell line, luciferase antagonist mode, 18 h; series mostly up to 92.4 µM. The method in brief: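 ERR cell line, 2,000 cells/well. 6 h settle, then compound (DMSO) added; 18 h at 37 C; ONE-Glo luminescence after 30 min RT.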
On the technique in general: Quantitative high-throughput screening tests each substance at several concentrations.
In the case of `CC(C(=O)O)c1ccc2c(c1)CC(=O)c1ccccc1S2` (stereo not drawn), the Potency entry is “inactive”.
Same read-out and setting: then `C=C(C)C(=O)OCc1ccccc1`, with “inactive”; and `CCN(CC)CC(=O)Nc1c(C)cccc1C`, with “inactive”.
On the same count and under the same terms, then `O=C(O)c1cc(Br)c(O)c(Br)c1`, with “inactive”; and `CC(C)(C)c1cc(CCC(=O)NN)cc(C(C)(C)C)c1O`, with “inactive”.

The nature of another assay: qHTS assay to identify small molecule agonists of the estrogen related receptor (ERR) signaling pathway from Tox21 library (AID 1224849; calls by dose curve; also: nearly all actives have a fitted effect of over 15% in size). To be noted: ERR reporter cell line, ONE-Glo luciferase, 18 h; at 92.4 µM (top of the series) unless noted. The procedure, abridged:
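Quantitative HTS in agonist format: NTP ERR cell line, compounds transferred in DMSO after 6 h plating, 18 h incubation at 37 C, ONE-Glo luminescence endpoint.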
Consider `CC(C(=O)O)c1ccc2c(c1)CC(=O)c1ccccc1S2` (stereo not drawn), for which the activity change, positive = activation was 4.13% [at 42.5 µM] (inactive).
The same measure, in the same setting: under `COC(=O)[C@@H]1[C@H]2C[C@H]3c4[nH]c5ccccc5c4CCN3C[C@@H]2CC[C@@H]1O` stands 33.5% [at 42.5 µM] (active); under `C=C(C)C(=O)OCc1ccccc1`, 1.9% (inactive).
The same measure, in the same setting: then `O=C(O)c1cc(Br)c(O)c(Br)c1`, with 4.86% (inactive); and `Cc1cc2cc3c(C)cc(=O)oc3c(C)c2o1`, with 7.29% [at 42.5 µM] (inactive).
On the same count and under the same terms, then `CC(C)(C)c1cc(CCC(=O)NN)cc(C(C)(C)C)c1O`, with -9% (inactive); and `CCCCCCCCSCC`, with 4.95% (inactive).

Another assay is described as follows: qHTS RealTime-Glo MT Cell Viability Assay in HepG2 cells - 24 hour (AID 1224867). Also: nearly all actives have a fitted effect of over 50% in size. To be noted: RealTime-Glo luminescence; series mostly up to 76.8 µM. The method in brief:
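Viability was tracked continuously by NanoLuc luminescence from prosubstrate reduced by living HepG2 cells, at successive time points over 40 h of compound exposure. Cells with reagent were preincubated 5 h at 37 °C before compound addition.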
With `CC(C)NCC(O)COc1cccc2[nH]ccc12` (stereo not drawn), the call was inactive.
On the same count and under the same terms, under `CC(C(=O)O)c1ccc2c(c1)CC(=O)c1ccccc1S2` (stereo not drawn) stands “inactive”.
On the same count and under the same terms, then `O=C(O)CCSSCCC(=O)O`, with “inactive”.
As for `CCCN1C[C@H](CSC)C[C@@H]2c3cccc4[nH]cc(c34)C[C@H]21`, the result was inactive.
Still for that read-out and setting: then `COC(=O)[C@@H]1[C@H]2C[C@H]3c4[nH]c5ccccc5c4CCN3C[C@@H]2CC[C@@H]1O`, with “inactive”; and `COc1ccc2c(c1)C(=O)N(CCc1ccc(S(=O)(=O)NC(=O)NC3CCCCC3)cc1)C(=O)C2(C)C`, with “inactive”.
Same read-out and setting: under `CN(CCOc1ccc(NS(C)(=O)=O)cc1)CCc1ccc(NS(C)(=O)=O)cc1` stands “inactive”; under `O=C(NCCc1c[nH]c2ccccc12)c1cccnc1`, “inactive”.
As to `C=C(C)C(=O)OCc1ccccc1`, the molecule was called inactive.
Still for that read-out and setting: under `CCN(CC)CC(=O)Nc1c(C)cccc1C` stands “inactive”.
Same read-out and setting: then `CCCCCCOc1ccccc1C(N)=O`, with “inactive”.
Still for that read-out and setting: under `Brc1ccc(-c2ccccc2)cc1` stands “inactive”; under `CCOc1cc([N+](=O)[O-])c(OCC)cc1N1CCOCC1`, “inactive”.
`c1ccc2c(c1)ccc1c3ccccc3ccc21`: the outcome was inactive.
For `CCCC/C=C/C=C\C=O`, the result was inactive.
Take `CCCCCCN`: the result was inactive.
Still for that read-out and setting: then `CCOC(=O)c1ccc(OC(=O)CCCCCN=C(N)N)cc1`, with “inactive”.
Same read-out and setting: then `CC1=C(C(=O)O)N2C(=O)[C@@H](NC(=O)[C@H](N)c3ccc(O)cc3)[C@H]2SC1`, with “inactive”.
On the same count and under the same terms, then `Cc1cc2cc3c(C)cc(=O)oc3c(C)c2o1`, with “inactive”.
Take `CC(C)NCC(O)COc1ccc(COCCOC(C)C)cc1` (stereo not drawn): the result was inactive.
Take `O=Cc1ccc(Cl)c(Cl)c1`: the call was inactive.
Same read-out and setting: under `CCOC(=O)c1ncn2c1CN(C)C(=O)c1cc(F)ccc1-2` stands “inactive”.

A short description of another assay: qHTS RealTime-Glo MT Cell Viability Assay in HEK293 cells - 32 hour (AID 1224868). Also: nearly all actives have a fitted effect of over 50% in size. Also: potency is read from the fitted curve at half-maximal effect. As to activity change, negative = cytotoxic: top concentration of the series differs between compounds. The following applies: RealTime-Glo luminescence; series mostly up to 76.8 µM. The procedure, abridged:
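Viability tracked continuously by luminescence as live cells reduce a prosubstrate for NanoLuc; HEK293 cells preincubated 5 h, compound-treated at 37 C, and read at 0, 8, 16, 24, 32 and 40 h.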
For `CC(C)NCC(O)COc1cccc2[nH]ccc12` (stereo not drawn), the Potency result is “inactive”.
With `CC(C(=O)O)c1ccc2c(c1)CC(=O)c1ccccc1S2` (stereo not drawn), the Potency result was “inactive”.
As for `CCCN1C[C@H](CSC)C[C@@H]2c3cccc4[nH]cc(c34)C[C@H]21`, the Potency entry was “inactive”.
The same measure, in the same setting: under `COC(=O)[C@@H]1[C@H]2C[C@H]3c4[nH]c5ccccc5c4CCN3C[C@@H]2CC[C@@H]1O` stands “inactive”.
Turning to `Oc1cn2c(n1)Nc1ccc(Cl)c(Cl)c1C2`, the activity change, negative = cytotoxic was 9.1% [at 15.8 µM] (inactive).
As to `CC1(CO)CN(c2ccccc2)NC1=O` (stereo not drawn), the Potency entry is “inactive”.
Still for that read-out and setting: then `C=C(C)C(=O)OCc1ccccc1`, with “inactive”.
With `CC(C)=O`, the Potency entry is “inactive”.
Still for that read-out and setting: under `O=C(O)c1cc(Br)c(O)c(Br)c1` stands “inactive”; under `CCCCCCOc1ccccc1C(N)=O`, 16.9 µM (active).
As to `Brc1ccc(-c2ccccc2)cc1`, the Potency result was “inactive”.
Still for that read-out and setting: under `CCOc1cc([N+](=O)[O-])c(OCC)cc1N1CCOCC1` stands 15.5 µM (active); under `CC(C)C(=O)OCc1cccc(OC(=O)[C@@H]2N3C(=O)[C@@H](NC(=O)Cc4ccccc4)[C@H]3SC2(C)C)c1`, “inactive”; under `c1ccc2c(c1)ccc1c3ccccc3ccc21`, “inactive”.
The same measure, in the same setting: then `CCCCNc1ccc(C(=O)OCCN(C)C)cc1`, with “inactive”; and `CCCC/C=C/C=C\C=O`, with “inactive”; and `CCCCCCN`, with “inactive”.
On the same count and under the same terms, then `O=C1CCCC(=O)O1`, with “inactive”.
`Cc1cc(C(C)(C)C)c(O)c(C)c1CC1=NCCN1`: the Potency result is “inactive”.
As to `CCOC(=O)c1ccc(OC(=O)CCCCCN=C(N)N)cc1`, the Potency entry is “inactive”.
Same read-out and setting: under `CC1=C(C(=O)O)N2C(=O)[C@@H](NC(=O)[C@H](N)c3ccc(O)cc3)[C@H]2SC1` stands “inactive”; under `Cc1cc2cc3c(C)cc(=O)oc3c(C)c2o1`, “inactive”; under `CC(C)(C)c1cc(CCC(=O)NN)cc(C(C)(C)C)c1O`, “inactive”.
Consider `CCCCCCCCSCC`, for which the Potency entry was “inactive”.
Same read-out and setting: under `CC(C)NCC(O)COc1ccc(COCCOC(C)C)cc1` (stereo not drawn) stands “inactive”; under `CCOC(=O)c1ncn2c1CN(C)C(=O)c1cc(F)ccc1-2`, “inactive”.
On the same count and under the same terms, under `Cc1cc(NC(=O)C2=C(O)c3ccccc3S(=O)(=O)N2C)no1` stands “inactive”.

A further assay in a line: A CellTox Green Cytotoxicity Assay to monitor cytotoxicity in HEK293 cells - 0 hour (AID 1224869). Also: nearly all actives have a fitted effect of over 50% in size. To be noted: CellTox Green fluorescence; series mostly up to 76.8 µM. The procedure, abridged: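 Dead-cell fluorescence measured kinetically: asymmetric cyanine dye, HEK293, 600 cells/well, 5 h settle, 23 nL cpd/DMSO, 37 C, reads 0–40 h every 8 h.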
On to `O=P(O)(O)OP(=O)(O)O`, for which the molecule was called inactive.
Still for that read-out and setting: then `CC(C)NCC(O)COc1cccc2[nH]ccc12` (stereo not drawn), with “inactive”.
For the molecule `CC(C(=O)O)c1ccc2c(c1)CC(=O)c1ccccc1S2` (stereo not drawn), the molecule was called inactive.
Still for that read-out and setting: under `O=C(O)CCSSCCC(=O)O` stands “inactive”.
`CCCN1C[C@H](CSC)C[C@@H]2c3cccc4[nH]cc(c34)C[C@H]21`: the molecule was classed as inactive.
Consider `COC(=O)[C@@H]1[C@H]2C[C@H]3c4[nH]c5ccccc5c4CCN3C[C@@H]2CC[C@@H]1O`, for which the molecule was classed as inactive.
Turning to `Oc1cn2c(n1)Nc1ccc(Cl)c(Cl)c1C2`, the cytotoxicity is 0.503% [at 15.8 µM] (inactive).
With `CC1(CO)CN(c2ccccc2)NC1=O` (stereo not drawn), the molecule was classed as inactive.
`COc1ccc2c(c1)C(=O)N(CCc1ccc(S(=O)(=O)NC(=O)NC3CCCCC3)cc1)C(=O)C2(C)C`: the outcome was inactive.
On to `CN(CCOc1ccc(NS(C)(=O)=O)cc1)CCc1ccc(NS(C)(=O)=O)cc1`, for which the result was inactive.
The same measure, in the same setting: under `O=C(NCCc1c[nH]c2ccccc12)c1cccnc1` stands “inactive”.
The same measure, in the same setting: then `CCN1CCc2nc(N)oc2CC1`, with “inactive”; and `C=C(C)C(=O)OCc1ccccc1`, with “inactive”; and `CC(C)=O`, with “inactive”.
The same measure, in the same setting: then `CCN(CC)CC(=O)Nc1c(C)cccc1C`, with “inactive”.
Consider `O=C(O)c1cc(Br)c(O)c(Br)c1`, for which the call was inactive.
On the same count and under the same terms, under `CCCCCCOc1ccccc1C(N)=O` stands “inactive”; under `Brc1ccc(-c2ccccc2)cc1`, “inactive”; under `CCOc1cc([N+](=O)[O-])c(OCC)cc1N1CCOCC1`, “inactive”.
The same measure, in the same setting: under `CC(C)C(=O)OCc1cccc(OC(=O)[C@@H]2N3C(=O)[C@@H](NC(=O)Cc4ccccc4)[C@H]3SC2(C)C)c1` stands “inactive”; under `c1ccc2c(c1)ccc1c3ccccc3ccc21`, “inactive”; under `C=COCCOCCOCCOC=C`, “inactive”.
Consider `CCCCNc1ccc(C(=O)OCCN(C)C)cc1`, for which the result was inactive.
Consider `CCCC/C=C/C=C\C=O`, for which the molecule was called inactive.
Regarding `CCCCCCN`, the molecule was called inactive.
The same measure, in the same setting: under `O=C1CCCC(=O)O1` stands “inactive”.
The same measure, in the same setting: under `Cc1cc(C(C)(C)C)c(O)c(C)c1CC1=NCCN1` stands “inactive”; under `Nc1nnc(-c2cccc(Cl)c2Cl)c(N)n1`, “inactive”.
On the same count and under the same terms, under `CCOC(=O)c1ccc(OC(=O)CCCCCN=C(N)N)cc1` stands “inactive”.
Take `CC1=C(C(=O)O)N2C(=O)[C@@H](NC(=O)[C@H](N)c3ccc(O)cc3)[C@H]2SC1`: the molecule was called inactive.
Still for that read-out and setting: under `Cc1cc2cc3c(C)cc(=O)oc3c(C)c2o1` stands “inactive”; under `CC(C)(C)c1cc(CCC(=O)NN)cc(C(C)(C)C)c1O`, “inactive”; under `CCCCCCCCSCC`, “inactive”.
Same read-out and setting: then `CC(C)NCC(O)COc1ccc(COCCOC(C)C)cc1` (stereo not drawn), with “inactive”; and `O=Cc1ccc(Cl)c(Cl)c1`, with “inactive”; and `CCOC(=O)c1ncn2c1CN(C)C(=O)c1cc(F)ccc1-2`, with “inactive”.
On to `Cc1cc(NC(=O)C2=C(O)c3ccccc3S(=O)(=O)N2C)no1`, for which the molecule was classed as inactive.
